Inconclusive results are not listed. Calls of active or inactive are those of the source. The call rests on the fitted dose curve; in most records, active means well fitted curve in the direction sought with a large enough effect in the repeat runs; inconclusive means weak or mixed curves; inactive means no such curve, though single readings can be large; an effect the other way counts as inactive or inconclusive.
What was measured:
[1] = qHTS RealTime-Glo MT Cell Viability Assay in HepG2 cells - 40 hour (AID 1224870); further: nearly all actives have a fitted effect of over 50% in size
Outline: (§1)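 Real-time viability: cells seeded at 600 per well together with NanoLuc and cell-permeant prosubstrate, compounds added after 5 h incubation. Luminescence tracked at 0, 8, 16, 24, 32 and 40 h of exposure.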

[2] = A CellTox Green Cytotoxicity Assay to monitor cytotoxicity in HEK293 cells - 40 hour (AID 1224871); further: nearly all actives have a fitted effect of over 45% in size
Outline: (§2)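 Dead-cell fluorescence measured kinetically: asymmetric cyanine dye, HEK293, 600 cells/well, 5 h settle, 23 nL cpd/DMSO, 37 C, reads 0–40 h every 8 h.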

[3] = A CellTox Green Cytotoxicity Assay to monitor cytotoxicity in HEK293 cells - 24 hour (AID 1224875); further: series mostly up to about 77 µM; nearly all actives have a fitted effect of over 45% in size
Outline: as §2

[4] = A CellTox Green Cytotoxicity Assay to monitor cytotoxicity in HepG2 cells - 16 hour (AID 1224876); further: nearly all actives have a fitted effect of over 45% in size
Outline: (§3)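 First, HepG2 cells (600/well) mixed with reagent were plated; second, after 5 h at 37 C they received compounds via pintool; third, fluorescence was measured at 0 h through 40 h at 8 h intervals.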

[5] = qHTS RealTime-Glo MT Cell Viability Assay in HepG2 cells - 32 hour (AID 1224877); further: nearly all actives have a fitted effect of over 55% in size
Outline: (§4)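 qHTS, HepG2, 600 cells/well, RealTime-Glo (NanoLuc + prosubstrate) added with cells; 5 h preincubation; DMSO compound addition; 37 C; luminescence at 0/8/16/24/32/40 h.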

[6] = A CellTox Green Cytotoxicity Assay to monitor cytotoxicity in HepG2 cells - 24 hour (AID 1224878); further: nearly all actives have a fitted effect of over 45% in size
Outline: as §3

[7] = A CellTox Green Cytotoxicity Assay to monitor cytotoxicity in HepG2 cells - 40 hour (AID 1224879); further: nearly all actives have a fitted effect of over 40% in size
Outline: as §3

[8] = qHTS RealTime-Glo MT Cell Viability Assay in HEK293 cells - 0 hour (AID 1224880)
Outline: (§5)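 600 HEK293 cells per well, dispensed already mixed with RealTime-Glo MT reagents. Compound dosing came 5 h later. The same wells were read for luminescence at 0, 8, 16, 24, 32 and 40 h of exposure at 37 C.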

[9] = A CellTox Green Cytotoxicity Assay to monitor cytotoxicity in HEK293 cells - 32 hour (AID 1224881); further: nearly all actives have a fitted effect of over 40% in size
Outline: as §2

[10] = A CellTox Green Cytotoxicity Assay to monitor cytotoxicity in HepG2 cells - 0 hour (AID 1224882); further: nearly all actives have a fitted effect of over 35% in size
Outline: as §3

[11] = A CellTox Green Cytotoxicity Assay to monitor cytotoxicity in HepG2 cells - 32 hour (AID 1224883); further: nearly all actives have a fitted effect of over 50% in size
Outline: as §3

[12] = A CellTox Green Cytotoxicity Assay to monitor cytotoxicity in HEK293 cells - 8 hour (AID 1224884); further: nearly all actives have a fitted effect of over 35% in size
Outline: as §2

[13] = qHTS RealTime-Glo MT Cell Viability Assay in HEK293 cells - 24 hour (AID 1224886); further: top concentration of the series differs between compounds; nearly all actives have a fitted effect of over 50% in size
Outline: (§6)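 Assay medium contained NanoLuc luciferase plus cell-permeant prosubstrate, added with HEK293 cells at 600 cells/well. After 5 h at 37 C/5% CO2 compounds were added; plates stayed at 37 C for 40 h with serial luminescence reads.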

[14] = qHTS RealTime-Glo MT Cell Viability Assay in HEK293 cells - 8 hour (AID 1224887); further: top concentration of the series differs between compounds; nearly all actives have a fitted effect of over 50% in size
Outline: as §5

[15] = A CellTox Green Cytotoxicity Assay to monitor cytotoxicity in HEK293 cells - 16 hour (AID 1224888); further: nearly all actives have a fitted effect of over 35% in size
Outline: as §2

[16] = qHTS RealTime-Glo MT Cell Viability Assay in HepG2 cells - 0 hour (AID 1224889); further: nearly all actives have a fitted effect of over 50% in size
Outline: as §4

[17] = qHTS RealTime-Glo MT Cell Viability Assay in HEK293 cells - 40 hour (AID 1224874); conditions: RealTime-Glo luminescence; max response: active compounds read low; further: nearly all actives have a fitted effect of over 50% in size
Outline: as §5

[18] = qHTS RealTime-Glo MT Cell Viability Assay in HepG2 cells - 8 hour (AID 1224873); further: nearly all actives have a fitted effect of over 55% in size
Outline: as §1

[19] = qHTS RealTime-Glo MT Cell Viability Assay in HepG2 cells - 16 hour (AID 1224885); further: nearly all actives have a fitted effect of over 50% in size
Outline: as §4

[20] = qHTS RealTime-Glo MT Cell Viability Assay in HEK293 cells - 16 hour (AID 1224872)
Outline: as §6
On the % scale 0 is the no-effect control and ±100 the full control effect.

CCOC(=O)Cn1c(=O)sc2cccc(Cl)c21
inactive: Potency [1] | Potency [2] | Potency [3] | Potency [4] | Potency [5] | Potency [6] | Potency [7] | outcome [8] | Potency [9] | Potency [10] | Potency [11] | Potency [12] | Potency [13] | Potency [14] | Potency [15] | Potency [16]

COc1cccc(OC)c1
inactive: Potency [1] | Potency [2] | max response [17] 0.816% | Potency [3] | Potency [4] | Potency [6] | Potency [7] | outcome [8] | Potency [9] | Potency [11] | Potency [12] | Potency [13] | Potency [14] | Potency [15] | Potency [16]

CC(O)CN(CCCN(C)C)CCCN(C)C (stereo unspecified)
inactive: Potency [1] | Potency [2] | max response [17] -1.59% | Potency [3] | Potency [4] | Potency [5] | Potency [6] | Potency [7] | outcome [8] | Potency [9] | Potency [10] | Potency [11] | Potency [12] | Potency [13] | Potency [14] | Potency [15]

NC(=O)c1c(Cl)cccc1Cl
inactive: Potency [1] | Potency [2] | outcome [18] | max response [17] -0.288% | Potency [4] | Potency [6] | Potency [7] | outcome [8] | Potency [9] | Potency [11] | Potency [12] | outcome [19] | Potency [13] | Potency [14] | Potency [16]

COc1cccc(Br)c1
inactive: Potency [1] | Potency [2] | outcome [18] | Potency [3] | outcome [8] | Potency [9] | Potency [12] | outcome [19] | Potency [13] | Potency [14] | Potency [16]

CC(C)(C)C(=O)/C=C/c1ccc(Cl)cc1
inactive: Potency [1] | Potency [20] | outcome [18] | max response [17] -0.497% | Potency [3] | Potency [4] | Potency [5] | Potency [6] | Potency [7] | outcome [8] | Potency [9] | Potency [10] | Potency [11] | Potency [12] | outcome [19] | Potency [13] | Potency [14] | Potency [15] | Potency [16]

Fc1ccccc1-c1ccccc1
inactive: Potency [1] | Potency [20] | outcome [18] | max response [17] -21.5% | Potency [4] | Potency [5] | Potency [6] | Potency [12] | outcome [19] | Potency [13] | Potency [14]

Nc1[nH]c(=O)ncc1F
inactive: Potency [1] | Potency [2] | Potency [3] | Potency [4] | Potency [5] | Potency [6] | Potency [7] | outcome [8] | Potency [9] | Potency [10] | Potency [11] | Potency [12] | outcome [19] | Potency [13] | Potency [14] | Potency [15] | Potency [16]

CCC(C)(C)C1CCC(OC)CC1 (stereo unspecified)
inactive: Potency [1] | Potency [2] | outcome [18] | Potency [3] | Potency [4] | Potency [5] | Potency [6] | Potency [7] | outcome [8] | Potency [9] | Potency [10] | Potency [11] | Potency [12] | Potency [14] | Potency [15] | Potency [16]
